Our source for the Potency, outcome and activity change, negative = cytotoxicity values is PubChem BioAssay (NCATS).

Records with an inconclusive call do not appear. Values without a mark were called inactive. Calls of active or inactive are those of the source. Calls follow the shape of the dose curve; as a rule, active = well fitted curve in the direction sought with a large enough effect; inconclusive = small, poorly fitted or top-dose-only effect, or another doubt; inactive = no such curve, though single readings can be large; an effect the other way counts as inactive or inconclusive. Where a SMILES comes first, the peptide text is derived from it. The star is where a group is joined. AFC = O=c1cc(C(F)(F)F)c2ccc(N*)cc2o1

One assay relates to HEK293T. Kind of assay: qHTS assay to identify novel small-molecules to repurpose for Merkel cell carcinoma treatment (AID 1296009). Also: nearly all actives have a fitted effect of over 60% in size. The conditions noted are these: MCC and control cell lines, CellTiter-Glo viability, 72 h; series mostly up to 44.8 µM. The gist of the method: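 Cells exposed to NPC (8-point) and MIPE (11-point) compound dilutions for 72 hr at 37 degree celsius; viability read by CellTiter-Glo luminescence, normalized to no-cell and DMSO in-plate controls.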
In general terms: In qHTS, concentration-response curves come from the screen itself.

In the next assay the test system is C33A. Kind of assay: Primary qHTS to identify gynecologic anti-cancer compounds using libraries of approved drugs and bioactive compounds (AID 1345084). Also: % is scaled to controls: 0 for no effect and ±100 for the full control effect; nearly all actives have a fitted effect of over 55% in size. The conditions noted are these: Gynecologic cancer cell panel viability, ATPlite luminescence, 48 h; series mostly up to 57.5 µM. The gist of the method: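 Luminescence from the ATPlite ATP-monitoring reagent indicates viable cell number; lower signal means cytotoxicity. Cells received compound 16 h after seeding and were exposed for 48 h across five concentrations.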

`COc1cc2c(cc1O)C1(OC)Cc3ccc4c(c3C1N(C)CC2)OCO4` (stereo unspecified): the Potency entry in the assay with HEK293T and in the assay on C33A was “inactive” each time.

For `N[C@@H](CC(=O)N1CCn2c(nnc2C(F)(F)F)C1)Cc1[nH]nc2c(F)c(F)ccc12`, the Potency entry in the assay on HEK293T and in the assay with C33A was “inactive” in each case.

Turning to `COC(=O)C1=CO[C@@H](O[C@@H]2O[C@H](CO)[C@@H](O)[C@H](O)[C@H]2O)[C@@H]2[C@@](C)(O)[C@@H](O)C[C@]12O`, the Potency result in the assay on HEK293T and in the assay on C33A was “inactive” throughout.

With `COC1=CC(=O)O[C@@H](CCc2ccccc2)[C@@H]1O`, the Potency result in the assay on HEK293T and in the assay on C33A was “inactive” throughout.

As for `COC(=O)C1=CO[C@@H](O[C@@H]2O[C@H](CO[C@@H]3O[C@H](COC(=O)/C=C/c4ccc(O)cc4)[C@@H](O)[C@H](O)[C@H]3O)[C@@H](O)[C@H](O)[C@H]2O)[C@@H]2C(CO)=CC[C@H]12`, the Potency result in the assay with HEK293T and with C33A was “inactive” in each case.

For `CC(/C=C/C1(O)C2(C)COC1(C)CC(=O)C2)O[C@@H]1O[C@H](CO)[C@@H](O)[C@H](O)[C@H]1O` (stereo partly specified), the Potency result with HEK293T and with C33A was “inactive” in each case.

As for `CCNC(=O)[C@@H]1CCCN1C(=O)[C@H](CCCN=C(N)N)NC(=O)[C@H](CC(C)C)NC(=O)[C@@H](C)NC(=O)[C@H](Cc1ccc(O)cc1)NC(=O)[C@H](CO)NC(=O)[C@H](Cc1c[nH]c2ccccc12)NC(=O)[C@H](Cc1cnc[nH]1)NC(=O)[C@@H]1CCC(=O)N1`, the Potency result in the assay with HEK293T and in the assay with C33A was “inactive” each time.

In the case of `C=C1C(O[C@@H]2O[C@H](CO)[C@@H](O)[C@H](O)[C@@H]2O)CC2C(C)(C)C(O)CCC2(C)C1CC/C(C)=C\CO` (stereo partly specified), the Potency result in the assay on HEK293T and in the assay with C33A was “inactive” each time.

As for `C[C@@H]1CC[C@]2(C)C3(C)CC[C@@]2(OC3=O)[C@@]12C[C@H](c1ccoc1)OC2=O`, the Potency entry in the assay on HEK293T and with C33A was “inactive” each time.

`COc1c2c(c(C)c3c1C(=O)OC3)O[C@@]1(C)C[C@@H](O)[C@]34O[C@](OC)(CC[C@]3(C)[C@H]1C2)OC4(C)C`: the Potency entry in the assay on HEK293T and in the assay with C33A was “inactive” in each case.

Turning to `C=C1[C@H]2CC[C@]3(O)[C@@](CC[C@@H]4[C@](C)(C(=O)O)CCC[C@]43C)(C2)[C@H]1OC(=O)/C(C)=C\C`, the Potency entry with HEK293T and in the assay on C33A was “inactive” each time.

As for `C[C@@H](OC(=O)/C=C/c1ccc(O)cc1)C1=C[C@]2(C=C[C@@H]3C(C(=O)O)=CO[C@@H](O[C@@H]4O[C@H](CO[C@@H]5O[C@H](CO)[C@@H](O)[C@H](O)[C@H]5O)[C@@H](O)[C@H](O)[C@H]4O)[C@@H]32)OC1=O`, the Potency entry in the assay with HEK293T and in the assay with C33A was “inactive” throughout.

As for `CC1(C)O[C@]23C[C@H]1C[C@H](OC(=O)c1ccoc1)[C@]2(C)[C@@H](OC(=O)c1ccoc1)CCC3(C)O` (stereo partly specified), the Potency result in the assay on HEK293T and with C33A was “inactive” in each case.

For the compound `OC[C@H]1O[C@@H](n2cnc3c2NC=NC[C@H]3O)C[C@@H]1O`, the Potency result in the assay with HEK293T and in the assay on C33A was “inactive” each time.

With `CC(=O)OC[C@@]12[C@@H](OC(C)=O)C[C@@H](C)[C@](C)([C@@H]3C[C@H]4C=CO[C@H]4O3)[C@H]1CCC[C@]21CO1`, the Potency entry with HEK293T and in the assay with C33A was “inactive” in each case.

Take `CC(=O)c1c(O)cc2c(c1C)C(=O)CC(O)C2` (stereo unspecified): the Potency entry in the assay on HEK293T and with C33A was “inactive” in each case.

`CC(=O)OCCC(C)CCC1C(C)(O)CCC2C(C)(C)CCCC21C` (stereo unspecified): the Potency result with HEK293T and in the assay with C33A was “inactive” throughout.

Consider `CC(=O)N[C@H]1[C@H](O[C@H]2CC[C@@]3(C)C(CC[C@]4(C)C3CC=C3C5CC(C)(C)CC[C@]5(C(=O)O)[C@H](O[C@@H]5O[C@H](CO)[C@@H](O)[C@H](O)[C@H]5O)C[C@]34C)C2(C)C)O[C@H](CO[C@@H]2OC[C@H](O)[C@H](O)[C@H]2O[C@@H]2OC[C@@H](O)[C@H](O)[C@H]2O)[C@@H](O)[C@@H]1O` (stereo partly specified), for which the outcome in the assay with HEK293T was “inactive [at 9.27 µM]”. Also, the activity change, negative = cytotoxicity in the assay with C33A is -4.04% [at 11.6 µM].

Consider `COc1c(C)c(OCC=C(C)C)cc2c1C(=O)NC2=O`, for which the Potency result in the assay on HEK293T and in the assay on C33A was “inactive” in each case.

As to `O=c1c2ccccc2nc2n1CCC2O` (stereo unspecified), the Potency entry in the assay with HEK293T and in the assay on C33A was “inactive” in each case.

Consider `C[C@H]1CC[C@@]2(OC1)O[C@H]1CC3C4CC=C5C[C@H](O)C[C@@H](O[C@@H]6O[C@@H](C)[C@H](O)[C@@H](O)[C@H]6O[C@@H]6O[C@@H](C)[C@H](O)[C@@H](O)[C@H]6O)[C@]5(C)C4CC[C@]3(C)[C@H]1[C@@H]2C` (stereo partly specified), for which the Potency result in the assay on HEK293T and with C33A was “inactive” in each case.

`CN1C(=O)c2ccccc2NC(=O)[C@]12O[C@@H]2c1cccc(O)c1`: the Potency result in the assay with HEK293T and in the assay with C33A was “inactive” in each case.

As for `COC(=O)[C@@]1(C)CC[C@]2(C(=O)O[C@@H]3O[C@H](CO)[C@@H](O)[C@H](O)[C@H]3O)CC[C@]3(C)C(=CCC4[C@@]5(C)CC[C@H](O[C@@H]6O[C@H](C(=O)O)[C@@H](O)[C@H](O)[C@H]6O)C(C)(C)C5CC[C@]43C)[C@@H]2C1` (stereo partly specified), the outcome in the assay on HEK293T was “inactive [at 9.27 µM]”. Further, in the assay with C33A, the activity change, negative = cytotoxicity was -14.8% [at 11.6 µM].

`OCc1ccccc1O[C@@H]1O[C@H](CO)[C@@H](O)[C@H](O)[C@H]1O`: the Potency entry in the assay on HEK293T and in the assay on C33A was “inactive” each time.

Turning to `CC1CCC2C(C)(C)C(O)CCC2(C)C12Cc1c(O)cc3c(c1O2)CN(C(CCC(N)=O)C(=O)O)C3=O` (stereo unspecified), the Potency result in the assay with HEK293T and with C33A was “inactive” each time.

Consider `C=C1[C@@H]2[C@H]3OC(=O)C(=C)[C@@H]3CC[C@@](C)(O)[C@@H]2C[C@@H]1O[C@@H]1O[C@H](CO)[C@@H](O)[C@H](O)[C@H]1O`, for which the Potency result in the assay on HEK293T and with C33A was “inactive” in each case.

Regarding `COc1cccc2c1CCC[C@H]2CN(C)CCc1ccc2ccoc2c1`, the Potency entry in the assay with HEK293T and with C33A was “inactive” each time.

`C=C1CCC2[C@@](C)(C=O)CCC[C@]2(C)[C@H]1CC/C(C)=C/CO` (stereo partly specified): the Potency result with HEK293T and in the assay with C33A was “inactive” in each case.

As to `CC[C@H]1OC(=O)[C@H](C)[C@@H](O[C@H]2C[C@@](C)(OC)[C@@H](O)[C@H](C)O2)[C@H](C)[C@@H](O[C@@H]2O[C@H](C)C[C@H](N(C)C)[C@H]2O)[C@@](C)(O)C[C@@H](C)[C@@H]2N[C@@H](COCCOC)OC([C@H]2C)[C@]1(C)O`, the Potency entry in the assay with HEK293T and in the assay with C33A was “inactive” each time.

Take `CC1=C(CC(=O)O)c2cc(F)ccc2C1=Cc1ccc(S(C)(=O)=O)cc1`: the Potency entry in the assay on HEK293T and in the assay on C33A was “inactive” in each case.

Consider `CC1(C)CCCC2(C)C1C(O)C=C(CO)C2(O)C(=O)O` (stereo unspecified), for which the Potency entry with HEK293T and in the assay with C33A was “inactive” in each case.

As for `C=C1CC23CCC4[C@@](C)(CCC[C@@]4(C)C(=O)O)C2CCC1C3` (stereo partly specified), the Potency result in the assay with HEK293T and with C33A was “inactive” throughout.

On to `C=C/C=C/[C@@H]1OC[C@H](/C=C/C=C/C)[C@H]1O`, for which the Potency result in the assay with HEK293T and with C33A was “inactive” each time.

As for `CC(=O)N[C@@H](CC(C)C)C(=O)N[C@@H](CCC(=O)O)C(=O)N[C@@H](CCC(=O)O)C(=O)N[C@@H](CC(=O)O)C(=O)Nc1ccc2c(C(F)(F)F)cc(=O)oc2c1` (Ac-LEED-{AFC}), the Potency result with HEK293T and with C33A was “inactive” throughout.

`CC(O)(CC(=O)O)CC(=O)O[C@@H]1[C@@H](O)[C@H](OCCc2ccccc2)O[C@H](CO)[C@H]1O` (stereo partly specified): the Potency entry in the assay with HEK293T and in the assay with C33A was “inactive” in each case.

Take `C=C1CC2C3(C)C(OC(C)=O)CC(=O)OC(C)(C)C3C(O)C(OC(C)=O)C2(C)C2C(=O)OC(C)C(=O)C12C` (stereo unspecified): the Potency entry in the assay with HEK293T and with C33A was “inactive” each time.

Consider `CC(=O)NC(C(=O)OC1CCC(C)(C)C2CC=C3C(=O)OCC3(O)C12C)C(C)C` (stereo unspecified), for which the Potency entry in the assay on HEK293T and in the assay on C33A was “inactive” each time.

Take `COc1cc(C2OCC3C(c4ccc(OC5OC(CO)C(O)C(O)C5O)c(OC)c4)OCC23)ccc1O` (stereo unspecified): the Potency entry in the assay on HEK293T and in the assay with C33A was “inactive” throughout.
